The text below walks through data of PubChem BioAssay (EPA / NIEHS).

By AC50 is commonly meant the concentration at which the activity in the assay is half-maximal.

The target in experiment [1] is human Raf-1 Proto-Oncogene, serine/threonine Kinase (RAF1), RAF1 (gene 5894) (UniProt P04049). The experiment can be described thus: NVS_ENZ_hRAF1: NovaScreen (NVS) Enzymatic Assay for human Raf-1 Proto-Oncogene, serine/threonine Kinase (RAF1) (AID 2283216). An outline of the steps:
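Single-point screening at 25 uM (duplicate), followed by singleton concentration-response to 50 uM maximum for chemicals exceeding threshold. Enzyme activity from fluorescent substrate-product mobility-shift separation after 1 h, relative to DMSO.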

Experiment [2] has as its target human Protein Tyrosine Phosphatase Non-receptor Type 1 (PTPN1), PTPN1 (gene 5770) (UniProt P18031). Put plainly: NVS_ENZ_hPTPN1: NovaScreen (NVS) Enzymatic Assay for human Protein Tyrosine Phosphatase Non-receptor Type 1 (PTPN1) (AID 2283201). In short, it runs like this:
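Chemicals were first tested in duplicate at 25 uM, and those passing threshold went on to singleton concentration series topping at 50 uM. Recombinant enzyme, specific substrate, product separated by mobility shift, fluorescence read at 1.33 h; activity loss relative to DMSO.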

The next experiment concerns the target PPP2CA (gene 5515) (UniProt P67775). Put plainly: NVS_ENZ_hPPP2CA: NovaScreen (NVS) Enzymatic Assay for human Protein Phosphatase 2 Aatalytic subunit Alpha (PPP2CA) (AID 2283199). In short, it runs like this: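 Cell-free phosphatase activity: fluorescent substrate turnover by recombinant human enzyme, resolved by mobility shift at 1.33 h. Compounds passing the 25 uM duplicate primary screen were rerun in singleton series with a 50 uM top concentration.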

The target of experiment [3] is human Phosphatase and Tensin Homolog (PTEN), PTEN (gene 5728) (UniProt P60484). Put plainly: NVS_ENZ_hPTEN: NovaScreen (NVS) Enzymatic Assay for human Phosphatase and Tensin Homolog (PTEN) (AID 2283203). An outline of the steps:
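Loss of fluorescent product signal after mobility-shift separation reports PTEN activity, recombinant human enzyme, 1 h after compound addition. Single 25 uM duplicate screen, then concentration-response on actives; DMSO baseline.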

For experiment [4], the target named is human Protein Tyrosine Phosphatase Non-receptor Type 2 (PTPN2), PTPN2 (gene 5771) (UniProt P17706). Put plainly: NVS_ENZ_hPTPN2: NovaScreen (NVS) Enzymatic Assay for human Protein Tyrosine Phosphatase Non-receptor Type 2 (PTPN2) (AID 2283207). In short, it runs like this:
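Activity measured as fluorescence after mobility-shift separation of substrate and product, 1 h after compound. Duplicate single-point 25 uM primary testing, concentration series for actives; inhibition scored as signal loss relative to DMSO baseline.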

Experiment [5] deals with Tyrosine-protein phosphatase non-receptor type 14 (Homo sapiens) (UniProt Q15678). Put plainly: NVS_ENZ_hPTPN14: NovaScreen (NVS) Enzymatic Assay for human Protein Tyrosine Phosphatase Non-receptor Type 14 (PTPN14) (AID 2283206). In short, it runs like this: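 Fluorescent substrate turnover by recombinant human PTPN14 was measured 0.5 h after compound addition, with substrate and product separated by mobility shift. Single-point screening at 25 uM, then concentration-response up to 50 uM for chemicals meeting threshold (e.g., 30% inhibition).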

In experiment [6] the target is human Protein Tyrosine Phosphatase Receptor Type F (PTPRF), PTPRF (gene 5792) (UniProt P10586). Put plainly: NVS_ENZ_hPTPRF: NovaScreen (NVS) Enzymatic Assay for human Protein Tyrosine Phosphatase Receptor Type F (PTPRF) (AID 2283213). An outline of the steps: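 Cell-free fluorescence enzyme assay with recombinant protein and substrate; product separated by electrophoretic mobility shift. Read 1 h after dosing, single 25 uM duplicate screen, then concentration-response up to 50 uM; loss of signal vs DMSO.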
Chain of human Protein Tyrosine Phosphatase Receptor Type F (PTPRF), PTPRF (gene 5792) (P10586 whole entry, looked up): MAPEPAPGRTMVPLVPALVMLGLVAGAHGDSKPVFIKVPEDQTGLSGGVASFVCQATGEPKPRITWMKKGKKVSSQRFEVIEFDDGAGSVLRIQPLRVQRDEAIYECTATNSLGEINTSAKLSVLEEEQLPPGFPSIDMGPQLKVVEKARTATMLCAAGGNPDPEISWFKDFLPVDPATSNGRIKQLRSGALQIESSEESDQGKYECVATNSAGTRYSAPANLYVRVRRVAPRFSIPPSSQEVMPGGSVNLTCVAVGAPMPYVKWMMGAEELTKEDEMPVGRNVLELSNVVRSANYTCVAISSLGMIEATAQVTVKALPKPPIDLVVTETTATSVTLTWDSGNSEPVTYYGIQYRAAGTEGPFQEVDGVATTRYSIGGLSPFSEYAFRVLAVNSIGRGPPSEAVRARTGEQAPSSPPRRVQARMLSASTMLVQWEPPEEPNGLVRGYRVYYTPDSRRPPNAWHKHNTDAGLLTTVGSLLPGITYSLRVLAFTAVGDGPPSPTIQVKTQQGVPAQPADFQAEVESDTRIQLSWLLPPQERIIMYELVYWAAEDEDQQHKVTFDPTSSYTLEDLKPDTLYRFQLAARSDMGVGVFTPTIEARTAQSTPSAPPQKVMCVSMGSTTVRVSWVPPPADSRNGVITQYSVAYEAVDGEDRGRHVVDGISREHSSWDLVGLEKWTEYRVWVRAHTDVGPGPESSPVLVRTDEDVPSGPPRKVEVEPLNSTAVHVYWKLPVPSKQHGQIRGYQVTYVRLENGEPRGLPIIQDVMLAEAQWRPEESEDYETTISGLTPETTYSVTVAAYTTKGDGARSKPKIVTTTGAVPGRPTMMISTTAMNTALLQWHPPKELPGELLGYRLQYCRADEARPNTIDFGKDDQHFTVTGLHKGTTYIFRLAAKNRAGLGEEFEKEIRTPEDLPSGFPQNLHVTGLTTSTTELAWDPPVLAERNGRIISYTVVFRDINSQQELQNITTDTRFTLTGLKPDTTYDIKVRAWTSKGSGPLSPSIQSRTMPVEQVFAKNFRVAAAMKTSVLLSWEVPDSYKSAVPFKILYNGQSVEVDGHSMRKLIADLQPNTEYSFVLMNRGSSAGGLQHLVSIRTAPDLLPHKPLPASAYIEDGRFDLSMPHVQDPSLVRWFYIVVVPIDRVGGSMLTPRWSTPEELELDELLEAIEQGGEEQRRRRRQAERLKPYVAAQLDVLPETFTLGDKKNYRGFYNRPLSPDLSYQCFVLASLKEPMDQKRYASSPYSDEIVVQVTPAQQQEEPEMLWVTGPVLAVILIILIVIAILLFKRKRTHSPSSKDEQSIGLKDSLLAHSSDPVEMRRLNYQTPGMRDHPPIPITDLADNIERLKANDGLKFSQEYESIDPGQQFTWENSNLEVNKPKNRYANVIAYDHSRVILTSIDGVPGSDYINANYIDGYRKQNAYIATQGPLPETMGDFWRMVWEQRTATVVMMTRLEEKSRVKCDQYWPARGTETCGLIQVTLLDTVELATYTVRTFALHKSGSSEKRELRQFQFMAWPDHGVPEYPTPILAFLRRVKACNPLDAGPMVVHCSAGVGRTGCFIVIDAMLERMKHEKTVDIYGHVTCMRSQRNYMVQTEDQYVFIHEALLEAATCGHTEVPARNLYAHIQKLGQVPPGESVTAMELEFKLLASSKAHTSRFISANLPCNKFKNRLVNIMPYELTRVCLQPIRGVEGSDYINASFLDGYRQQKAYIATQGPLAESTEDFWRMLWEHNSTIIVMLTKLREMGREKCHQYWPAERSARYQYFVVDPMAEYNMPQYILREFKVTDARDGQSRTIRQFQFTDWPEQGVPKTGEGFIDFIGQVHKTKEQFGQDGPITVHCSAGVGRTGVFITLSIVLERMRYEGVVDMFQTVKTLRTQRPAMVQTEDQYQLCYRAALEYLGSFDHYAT

Experiment [7] deals with human Sirtuin 1 (SIRT1), SIRT1 (gene 23411) (UniProt Q96EB6). Put plainly: NVS_ENZ_hSIRT1: NovaScreen (NVS) Enzymatic Assay for human Sirtuin 1 (SIRT1) (AID 2283219). An outline of the steps:
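Cell-free recombinant SIRT1 with a fluorescent substrate; substrate and product separated by electrophoretic mobility shift and read by fluorescence intensity, 1 h after dosing. Primary screen at 25 uM in duplicate; hits re-run in concentration-response up to 50 uM, relative to DMSO.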

Experiment [8] has as its target human Rho Associated Coiled-coil Containing Protein Kinase 1 (ROCK1), ROCK1 (gene 6093) (UniProt Q13464). The experiment can be described thus: NVS_ENZ_hROCK1: NovaScreen (NVS) Enzymatic Assay for human Rho Associated Coiled-coil Containing Protein Kinase 1 (ROCK1) (AID 2283214). An outline of the steps: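 Compounds first run in duplicate at 25 uM against recombinant human ROCK1, then followed in concentration series. Kinase activity was read 1 h post-dosing by fluorescence with mobility-shift separation, as signal loss relative to DMSO.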

Experiment [9] has as its target human Protein Tyrosine Phosphatase Non-receptor Type 9 (PTPN9), PTPN9 (gene 5780) (UniProt P43378). The experiment can be described thus: NVS_ENZ_hPTPN9: NovaScreen (NVS) Enzymatic Assay for human Protein Tyrosine Phosphatase Non-receptor Type 9 (PTPN9) (AID 2283209). An outline of the steps:
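Sf9-expressed enzyme in a cell-free assay, fluorescence read 1.33 h after dosing with mobility-shift separation of substrate and product. Tested at 25 uM in duplicate, then up to 50 uM; signal loss versus DMSO.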

In experiment [10] the target is human Protein Tyrosine Phosphatase Receptor Type M (PTPRM), PTPRM (gene 5797) (UniProt P28827). The experiment can be described thus: NVS_ENZ_hPTPRM: NovaScreen (NVS) Enzymatic Assay for human Protein Tyrosine Phosphatase Receptor Type M (PTPRM) (AID 2283215). An outline of the steps: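 Read-out is fluorescence after electrophoretic separation of substrate and product, taken 1.33 h post-dosing with recombinant enzyme. Compounds screened at 25 uM in duplicate, then concentration series for actives; activity as signal loss relative to DMSO.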

Experiment [11] deals with human Sirtuin 2 (SIRT2), SIRT2 (gene 22933) (UniProt Q8IXJ6). The experiment can be described thus: NVS_ENZ_hSIRT2: NovaScreen (NVS) Enzymatic Assay for human Sirtuin 2 (SIRT2) (AID 2283217). In short, it runs like this: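 Single-point duplicate screen at 25 uM, then concentration-response (max 50 uM) for chemicals passing threshold. Enzyme activity of recombinant human SIRT2 measured after 1 hr by fluorescence with mobility-shift separation of product; DMSO baseline.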
Chain of human Sirtuin 2 (SIRT2), SIRT2 (gene 22933) (Q8IXJ6 whole entry, looked up): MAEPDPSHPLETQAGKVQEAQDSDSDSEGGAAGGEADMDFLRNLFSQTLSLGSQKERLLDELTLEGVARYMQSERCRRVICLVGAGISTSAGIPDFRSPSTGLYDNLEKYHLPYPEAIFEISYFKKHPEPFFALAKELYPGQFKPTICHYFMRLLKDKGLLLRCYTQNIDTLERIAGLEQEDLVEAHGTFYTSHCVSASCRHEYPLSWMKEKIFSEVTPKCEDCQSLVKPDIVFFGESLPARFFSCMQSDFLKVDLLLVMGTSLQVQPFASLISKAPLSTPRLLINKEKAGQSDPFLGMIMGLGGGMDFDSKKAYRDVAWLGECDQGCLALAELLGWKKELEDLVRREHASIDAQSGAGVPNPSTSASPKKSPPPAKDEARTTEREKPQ

For experiment [12], the target named is Tyrosine-protein phosphatase non-receptor type 12 (Homo sapiens) (UniProt Q05209). Put plainly: NVS_ENZ_hPTPN12: NovaScreen (NVS) Enzymatic Assay for human Protein Tyrosine Phosphatase Non-receptor Type 12 (PTPN12) (AID 2283204). An outline of the steps:
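Single-concentration duplicates (25 uM) preceded singleton concentration-response up to 50 uM for chemicals passing threshold. Cell-free recombinant PTPN12 activity was read 1.33 h after dosing via fluorescence after mobility-shift separation; loss of signal versus DMSO.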

In experiment [13] the target is Tyrosine-protein phosphatase non-receptor type 13 (Homo sapiens) (UniProt Q12923). The experiment can be described thus: NVS_ENZ_hPTPN13: NovaScreen (NVS) Enzymatic Assay for human Protein Tyrosine Phosphatase Non-receptor Type 13 (PTPN13) (AID 2283205). An outline of the steps: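 Screened first at a single 25 uM in duplicate; compounds passing the threshold (e.g. 30% inhibition) were rerun in concentration series, top 50 uM. Recombinant enzyme, fluorescent substrate, mobility-shift separation, 0.5 h read. Data fitted as inhibition relative to DMSO.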

The target in experiment [14] is human Protein Tyrosine Phosphatase Non-receptor Type 4 (PTPN4), PTPN4 (gene 5775) (UniProt P29074). The experiment can be described thus: NVS_ENZ_hPTPN4: NovaScreen (NVS) Enzymatic Assay for human Protein Tyrosine Phosphatase Non-receptor Type 4 (PTPN4) (AID 2283208). An outline of the steps: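 Screened in duplicate at 25 uM, with hits then titrated to a top concentration of 50 uM. Recombinant Sf9-derived PTPN4 turnover was read by fluorescence with electrophoretic separation, 1.33 h after compound addition. DMSO served as baseline.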

The target in experiment [15] is human Protein Tyrosine Phosphatase Receptor Type B (PTPRB), PTPRB (gene 5787) (UniProt P23467). Put plainly: NVS_ENZ_hPTPRB: NovaScreen (NVS) Enzymatic Assay for human Protein Tyrosine Phosphatase Receptor Type B (PTPRB) (AID 2283211). An outline of the steps:
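Recombinant human PTPRB with a fluorescent substrate, product separated by electrophoretic mobility shift; read 1 h after dosing. Primary screen in duplicate at 25 uM; actives then retested in concentration series; loss of signal versus DMSO.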

Molecules are shown by their SMILES. Inconclusive results are not listed. Active and inactive are the calls of the source. Rule for the calls: active = hit-call score of the fitted dose curve at least 0.9, where 1 is the maximum; inconclusive = response in the unintended direction; inactive = score below 0.9.

Chain of human Protein Tyrosine Phosphatase Non-receptor Type 1 (PTPN1), PTPN1 (gene 5770) (P18031 whole entry, looked up): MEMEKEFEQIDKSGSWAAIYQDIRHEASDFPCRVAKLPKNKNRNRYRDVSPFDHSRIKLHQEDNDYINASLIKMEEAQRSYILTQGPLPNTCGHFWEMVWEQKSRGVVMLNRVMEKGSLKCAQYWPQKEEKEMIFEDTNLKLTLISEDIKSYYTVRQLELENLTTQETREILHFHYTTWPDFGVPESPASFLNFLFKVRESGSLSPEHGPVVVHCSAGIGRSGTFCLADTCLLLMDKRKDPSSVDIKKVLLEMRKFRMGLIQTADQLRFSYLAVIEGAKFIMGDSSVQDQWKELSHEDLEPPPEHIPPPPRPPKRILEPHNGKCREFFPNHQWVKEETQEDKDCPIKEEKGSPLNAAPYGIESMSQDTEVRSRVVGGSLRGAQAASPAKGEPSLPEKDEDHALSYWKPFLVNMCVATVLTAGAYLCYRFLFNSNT
Chain of human Raf-1 Proto-Oncogene, serine/threonine Kinase (RAF1), RAF1 (gene 5894) (P04049 whole entry, looked up): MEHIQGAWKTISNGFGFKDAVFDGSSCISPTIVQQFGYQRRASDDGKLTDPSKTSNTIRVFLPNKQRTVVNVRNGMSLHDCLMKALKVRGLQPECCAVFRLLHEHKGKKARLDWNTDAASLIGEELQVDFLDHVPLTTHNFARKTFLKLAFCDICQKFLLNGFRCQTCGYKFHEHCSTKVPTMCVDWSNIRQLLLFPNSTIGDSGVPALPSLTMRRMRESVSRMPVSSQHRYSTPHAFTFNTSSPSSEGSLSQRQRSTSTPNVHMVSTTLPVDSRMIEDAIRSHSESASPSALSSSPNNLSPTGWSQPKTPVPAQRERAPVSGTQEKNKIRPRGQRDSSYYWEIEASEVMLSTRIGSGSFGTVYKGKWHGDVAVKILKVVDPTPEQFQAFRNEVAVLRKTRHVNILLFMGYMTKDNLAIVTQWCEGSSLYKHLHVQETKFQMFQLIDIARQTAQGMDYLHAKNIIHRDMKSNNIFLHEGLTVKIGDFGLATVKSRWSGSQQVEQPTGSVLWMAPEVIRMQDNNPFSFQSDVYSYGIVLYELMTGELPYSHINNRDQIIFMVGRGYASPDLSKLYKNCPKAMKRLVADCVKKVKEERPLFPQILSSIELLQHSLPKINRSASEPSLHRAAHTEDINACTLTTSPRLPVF
Chain of human Phosphatase and Tensin Homolog (PTEN), PTEN (gene 5728) (P60484 whole entry, looked up): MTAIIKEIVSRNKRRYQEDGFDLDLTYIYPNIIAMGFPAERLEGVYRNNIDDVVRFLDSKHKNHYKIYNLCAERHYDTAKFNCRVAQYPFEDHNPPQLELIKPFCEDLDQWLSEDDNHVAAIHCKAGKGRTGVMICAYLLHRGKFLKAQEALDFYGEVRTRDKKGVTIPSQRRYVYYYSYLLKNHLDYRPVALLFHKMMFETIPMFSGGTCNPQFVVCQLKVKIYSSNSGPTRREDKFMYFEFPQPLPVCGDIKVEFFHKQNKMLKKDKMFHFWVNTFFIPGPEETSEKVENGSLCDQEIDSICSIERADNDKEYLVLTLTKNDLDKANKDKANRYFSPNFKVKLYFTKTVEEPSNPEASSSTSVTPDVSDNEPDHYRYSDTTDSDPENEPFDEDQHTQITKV
Chain of human Protein Tyrosine Phosphatase Non-receptor Type 2 (PTPN2), PTPN2 (gene 5771) (P17706 whole entry, looked up): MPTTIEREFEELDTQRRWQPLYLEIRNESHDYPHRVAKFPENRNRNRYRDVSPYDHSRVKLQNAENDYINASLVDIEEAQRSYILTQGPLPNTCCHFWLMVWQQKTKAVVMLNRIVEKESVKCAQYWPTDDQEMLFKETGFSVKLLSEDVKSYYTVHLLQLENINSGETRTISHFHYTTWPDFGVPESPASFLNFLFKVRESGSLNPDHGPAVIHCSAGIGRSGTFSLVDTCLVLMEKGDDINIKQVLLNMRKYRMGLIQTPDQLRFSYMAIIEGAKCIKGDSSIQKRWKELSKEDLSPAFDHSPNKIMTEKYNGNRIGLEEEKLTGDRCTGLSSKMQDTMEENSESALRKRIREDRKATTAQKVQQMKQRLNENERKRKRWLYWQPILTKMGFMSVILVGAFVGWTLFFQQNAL
Chain of human Protein Tyrosine Phosphatase Non-receptor Type 9 (PTPN9), PTPN9 (gene 5780) (P43378 whole entry, looked up): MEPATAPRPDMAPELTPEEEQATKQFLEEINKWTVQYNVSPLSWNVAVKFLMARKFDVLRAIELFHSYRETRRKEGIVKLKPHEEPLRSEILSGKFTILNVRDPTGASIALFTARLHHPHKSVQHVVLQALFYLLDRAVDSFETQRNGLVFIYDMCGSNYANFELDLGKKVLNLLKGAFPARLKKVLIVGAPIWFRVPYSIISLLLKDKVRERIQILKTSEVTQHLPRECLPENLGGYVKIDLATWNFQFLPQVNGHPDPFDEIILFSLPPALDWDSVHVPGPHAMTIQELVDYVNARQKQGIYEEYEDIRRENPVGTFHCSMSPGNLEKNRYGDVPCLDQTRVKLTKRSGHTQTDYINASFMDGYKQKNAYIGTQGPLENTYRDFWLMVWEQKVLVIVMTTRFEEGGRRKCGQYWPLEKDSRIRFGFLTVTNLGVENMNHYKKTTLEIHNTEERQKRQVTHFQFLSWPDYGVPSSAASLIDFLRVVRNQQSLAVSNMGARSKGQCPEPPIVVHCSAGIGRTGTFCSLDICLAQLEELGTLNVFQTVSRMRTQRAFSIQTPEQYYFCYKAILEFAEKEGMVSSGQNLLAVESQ

In the case of `COc1ccc(-c2ccccc2)cc1NNC(=O)OC(C)C`, in experiment [1], the compound was called inactive.

With `N#Cc1c[nH]cc1-c1cccc2c1OC(F)(F)O2`, the result in [2] was inactive.

Take `N#CN=C1SCCN1Cc1ccc(Cl)nc1`: the outcome (with PPP2CA (gene 5515); in experiment [3]; in experiment [4]) was inactive.

Consider `CS(=O)(=O)c1cc(C(F)(F)F)ccc1C(=O)c1cnoc1C1CC1`, for which, in experiment [5], the compound was classed as inactive.

Regarding `Nc1c(Cl)c(Cl)nc(C(=O)O)c1Cl`, in [2], the outcome was inactive.

Take `CN=C=S`: the outcome in [2], in experiment [6], in experiment [1] and in experiment [7] was inactive.

For the compound `CCOc1nc(F)cc2nc(S(=O)(=O)Nc3c(Cl)cccc3Cl)nn12`, the compound was called inactive in experiment [2] and in experiment [6]. Besides, the AC50 in [3] was 29.9 µM (active).

For `CCOP(=S)(OCC)Oc1nc(Cl)n(C(C)C)n1`, the compound was classed as inactive in [8].

Consider `O=C1C2CC=CCC2C(=O)N1SC(Cl)(Cl)Cl` (stereo not given), for which the concentration at half-maximal activity (AC50) is 23 µM (active) in experiment [3], 46.9 µM (active) in [4], 13 µM (active) in [11] and 13.3 µM (active) in experiment [7]. In addition, the compound was classed as inactive in experiment [5], in [9] and in experiment [10].

On to `CCCCOCN(C(=O)CCl)c1c(CC)cccc1CC`, for which, in experiment [8], the compound was called inactive.

As to `CCCCC(O)(Cn1cncn1)c1ccc(Cl)cc1Cl` (stereo not given), in [11], the AC50 was 15.9 µM (active).

Regarding `CCCC(=NOCC)C1=C(O)CC(CC(C)SCC)CC1=O` (stereo not given), the compound was classed as inactive in [2], in experiment [12], in experiment [13], in experiment [4], in experiment [15] and in experiment [6]. For the same compound, the outcome in experiment [10] and in [1] was inactive. The values for the AC50 in experiment [3], in experiment [14] and in [9] were 18.2 µM (active), 17.9 µM (active) and 42.2 µM (active), respectively.
